Bioassay records as filed in PubChem.
Hits are enriched below; roughly 3.3% of the tested compounds scored in any of these assays.
Mcl1 Noxa PPI: disrupts binding of human Mcl-1 to Noxa peptide. Q07820. TR-FRET Mcl-1/Noxa peptide binding, 2 h. inhibition, % at 21.7 µM. actives 1.5% (n = 220,000). AID 1022;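 active = compounds that cut the protein-peptide binding signal by more than 50% relative to plate controls in a single-dose test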;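 note: His-tagged Mcl-1 with rhodamine Noxa BH3 peptide and terbium anti-His antibody; 0% = Mcl-1 plus Noxa peptide wells and 100% = peptide-only wells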
Mcl1 Bid PPI: disrupts binding of human Mcl-1 to Bid peptide; Q07820; TR-FRET Mcl-1/Bid-Dy647 peptide binding, 1536-well; inhibition, % at 21.7 µM; actives 0.97% (n = 220,000); AID 1021;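 active = compounds that cut the binding signal by more than half at the single screening dose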;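 note: His-tagged Mcl-1 with europium anti-His antibody binding Bid BH3 peptide; 0% = Mcl-1 plus peptide wells and 100% = peptide-only wells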
Bim-Mcl-1: human Bim-Mcl-1 interaction inhibition. Q07820. Bead-based flow cytometry, Bim peptide-Mcl-1 binding. inhibition, % at 10 µM. actives 0.1% (n = 190,000). AID 1009; in the data active = inhibition above about 40%;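 note: 0% = no compound tracer wells and 100% = peptide blocker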
14-3-3 Bad PPI: disrupts binding of bovine 14-3-3 zeta to phospho-Bad peptide | TR-FRET 14-3-3zeta/Dy647-pBad peptide displacement, 1 h | inhibition, % at 21.7 µM | actives 0.71% (n = 220,000) | AID 781;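 active = inhibition above about 70%, limit read from the data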;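 note: 0% = full 14-3-3 plus peptide FRET controls and 100% = background without 14-3-3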
p47phox inh: p47phox (human) inhibition | inhibition, % at 24.7 µM | P14598 | actives 0.53% (n = 220,000) | p47phox/p22phox peptide binding, fluorescence polarization, 2 h | AID 1274;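 note: 0% = p47phox with labelled peptide and 100% = labelled peptide alone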
eIF4E 4G PPI: inhibitors of eIF4E and eIF4G interaction in translation initiation; P63073+Q04637; AID 782; TR-FRET eIF4E-eIF4GI(517-606) binding, 2 h; inhibition, % at 21.7 µM; actives 0.37% (n = 220,000);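 note: 0% = full FRET control wells and 100% = background wells lacking eIF4GI fragment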
Starred values were filed as active, the others as inactive; · = no result shown; [ ] = dose if it differs, or a comment.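 Rule for the calls, unless noted: active = inhibition above about 30% (limit read from the data); inactive = the rest.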

SMILES	Mcl1 Noxa PPI	Mcl1 Bid PPI	Bim-Mcl-1	14-3-3 Bad PPI	p47phox inh	eIF4E 4G PPI
NC(=O)c1nsc(C(=O)N(c2cccc(F)c2)C(C(=O)NCC2CCCO2)c2cccs2)c1N (centres undefined)	-0.7	-24.4	-2.0	-0.8	-8.4	-4.7
Cn1c(=O)c2c(nc(N3CCCCCC3)n2CC(O)COc2ccccc2)n(C)c1=O (centres undefined)	9.0	-5.3	5.0	72.4*	-0.3	-3.0
COc1ccc2c(c1)c(CC(=O)Nc1cccc(S(N)(=O)=O)c1)c(C)n2C(=O)c1ccc(Cl)cc1	3.5	-19.8	·	1.2	-31.1	-11.1
CC(C)(C)C(=O)Nc1nc(C2CCCN2S(=O)(=O)c2ccc(Cl)cc2)cs1 (centres undefined)	-7.7	-19.1	2.0	71.3*	11.3	5.3
COc1cccc(-n2nnc3c(=O)n(CC(=O)Nc4ccc(C)cc4)cnc32)c1	0.9	-3.0	0.0	-1.6	-4.9	-3.0
Cc1cc(Cl)ccc1OCCCC(=O)NO	1.3	-17.9	0.0	-0.3	-13.3	11.8
O=C(c1cnccn1)N(Cc1cccs1)C1(C(=O)NC2CCCCC2)CCCCC1	6.2	0.9	54.0*	2.7	-4.0	1.3
CCOC(=O)c1noc(C)c1C(=O)Nc1nc(C)cc(C)n1	0.3	2.9	-3.0	-6.6	-5.5	-1.6
O=C(O)c1ccc(N/N=C/c2ccc(-c3ccc(Cl)cc3Cl)o2)cc1	108.2*	47.8	·	6.5	-20.7	8.6
Cc1ccc2oc(C(F)(F)C(F)F)cc(=O)c2c1	-12.8	87.6*	·	33.8	-12.7	9.7
COc1ccc(NC(=O)c2ccc(-c3ccc([N+](=O)[O-])cc3)o2)cc1	50.6*	2.0	0.0	16.7	16.1	7.8
CCN(c1ccc(NC(=O)COC(=O)c2cc3ccccc3oc2=O)cc1)C(C)C	85.7*	-24.9	-3.0	9.9	5.3	19.9
COC(=O)c1cc(NC(=O)c2c(F)c(F)c(F)c(F)c2F)cc(C(=O)OC)c1	13.2	1.7	0.0	-2.0	10.9	6.0
CCN=c1scc(C)n1/N=C/c1cc(Br)c(O)c(OC)c1	62.6*	-16.6	2.0	-31.8	-9.6	4.6
COc1ccc(N(CC(=O)NCc2ccncc2)S(=O)(=O)c2ccccc2[N+](=O)[O-])c(OC)c1	16.0	-17.1	-1.0	-9.5	-6.8	-1.3
N#Cc1c(N)sc(=S)c2c1CCN(Cc1ccccc1)C2	71.0*	-1.2	3.0	19.7	-9.6	-16.7
CCSc1ccc(-c2ccc(C)cc2)nn1	9.6	0.4	0.0	3.0	37.0*	4.3
Cc1cc(C(=O)NN=C2CCCCCC2)c(C)o1	11.4	-97.1	·	4.3	-11.6	-3.4
C=CCNc1nc(-c2cc3ccccc3o2)cs1	18.5	54.9*	0.0	12.2	-9.3	-1.6
CN(C)c1ccc(NC(=O)c2cccc(N3C(=O)CCC3=O)c2)cc1	63.9*	-55.0	0.0	-22.6	-3.1	-1.8
O=C(NCN1C(=O)C2C3C=CC(C3)C2C1=O)Nc1ccccn1 (centres undefined)	-23.5	-3.7	1.0	-4.8	-6.3	4.5
O=C(O)c1ccc(N/N=C/c2ccc(-c3cccc(Cl)c3)o2)cc1	39.7	-22.5	·	-6.8	-31.2	-0.1
COc1cccc2c(=O)c3cccc(N)c3[nH]c12	73.7*	-28.9	1.0	1.7	14.2	1.1
COc1ccc(C(=O)NCc2ccc3c(c2)CCO3)cc1	-12.6	-6.3	·	4.2	-3.5	2.4
N#C/C(=C(/O)CO/N=C/c1ccccc1Cl)c1nc2ccccc2[nH]1	22.2	13.4	·	39.6	-3.7	5.4
SMILES	Mcl1 Noxa PPI	Mcl1 Bid PPI	Bim-Mcl-1	14-3-3 Bad PPI	p47phox inh	eIF4E 4G PPI
CCN(CC)C(=O)Cn1cc(SCC(=O)NC)c2ccccc21	2.6	-15.7	2.0	0.3	2.0	-0.7
CCCn1nc(NC(=O)c2cccs2)c2cc3cc(OC)ccc3nc21	17.0	18.3	4.0	91.7*[fluorescence artefact?]	-47.4	-6.8
COc1ccccc1CNC(=O)Nc1cccs1	-1.9	-38.0	-2.0	-5.7	-23.2	3.8
O=[N+]([O-])C1=CC=C2C(=NC3(CCCCC3)N2O)C1=NCCc1ccccc1	-6.3	-5.4	0.0	-20.8	129.5*	1.0
COc1cccc(/C=C/C(=O)OCC(=O)NCc2ccco2)c1	40.7	-2.0	-3.0	-7.1	-6.3	-1.3
CCNc1ccc(P(=O)(c2ccccc2)c2ccccc2)cc1	12.7	-17.1	0.0	-4.6	5.0	4.8
COC(=O)c1ccc(NC(=O)NC2CCCCC2)cc1	21.5	-11.4	0.0	-9.4	0.7	-1.6
COc1ccc(CNC(=O)CN(c2ccccc2)S(=O)(=O)c2ccccc2[N+](=O)[O-])cc1	1.1	-11.8	-6.0	-10.6	5.0	-2.5
CCCC(=O)Nc1c2c(nc3ccccc13)N(c1ccccc1)CC2	-17.1	-3.1	-2.0	-1.4	-13.0	3.0
CC1Cc2nc(SCC(=O)N3CCc4ccccc43)n(C)c(=O)c2S1 (centres undefined)	11.5	-11.6	0.0	-21.6	34.5*	-2.8
Nc1c(S(=O)(=O)c2cccs2)c2nc3ccccc3nc2n1/N=C/c1cccc(O)c1	72.8*	6.3	20.0	-5.4	-48.4	-40.1
Cc1ccc(NC(=O)C2C(C(=O)O)C3C=CC2C32CC2)cc1 (centres undefined)	-8.7	-11.4	-3.0	38.8	2.0	2.8
COc1ccc(C(c2c(O)ccc3ccccc23)N2CCOCC2)c(OC)c1 (centres undefined)	79.2*	49.5	-5.0	-7.1	-8.1	12.0
O=c1c(-c2n[nH]c(=S)o2)cccn1Cc1ccccc1	14.4	-68.5	-1.0	7.1	5.2	3.7
COc1ccccc1Nc1nnc(SCC(=O)Nc2cc(C)on2)s1	38.1	6.5	10.0	0.3	-16.6	-8.9
O=C(CN1CCOCC1)Nc1ccc(Oc2ccc(NC(=O)CN3CCOCC3)cc2)cc1	6.1	-37.3	-2.0	8.9	-8.3	0.5
C/C(=N\NC(=O)Cc1c(C)[nH][nH]c1=O)c1cccc(Br)c1	-10.5	-138.9	·	6.5	-4.0	97.3*
COc1ccc(NC(=O)c2[nH]ncc2[N+](=O)[O-])cc1	4.9	80.2*	1.0	-11.1	-6.3	-3.8
COCC(O)CSc1nc(C)[nH]c1[N+](=O)[O-] (centres undefined)	25.7	86.7*	0.0	-10.7	-6.8	5.9
CCOC(=O)CSc1n[nH]c(=S)s1	1.0	-19.2	·	15.9	-0.6	18.2
CCN(CC)c1ncc(C#N)c(N)n1	2.0	-3.5	·	4.1	0.8	1.4
O=C(N[C@@H](Cc1ccccc1)C(=O)O)c1ccncc1	25.3	94.4*	-1.0	7.1	-6.2	0.8
Oc1ccc(/C=N/Nc2ccnc3cc(Cl)ccc23)cc1O	95.5*	-44.5	·	44.7	-36.7	-15.0
